Experimental findings from PubChem BioAssay (NCATS) are described below.

SMILES strings stand for the structures. Records with an inconclusive call do not appear. Active and inactive are the calls of the source. Unless noted, the call rests on the fitted dose curve; in most records, active means well fitted curve in the direction sought with a large enough effect; inconclusive means small, poorly fitted or top-dose-only effect, or another doubt; inactive means no such curve, though single readings can be large; an effect the other way counts as inactive or inconclusive.

A short description of assay [1]: qHTS of pediatric cancer cell lines to identify multiple opportunities for drug repurposing: Primary screen for TC32 cells (AID 1347089). Further: nearly all actives have a fitted effect of over 60% in size. Further: potency means the concentration at half of the fitted maximal effect. The settings on record: TC32 Ewing sarcoma viability, CellTiter-Glo luminescence, 48 h; series mostly up to 45.8 µM. A digest of the protocol:
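Luminescent CellTiter-Glo read-out of metabolically active TC32 cells after 48 h compound exposure. Primary: MIPE 11-point, 0.78 nM–46 µM; NPC 8-point, 0.59 nM–46 µM. Confirmatory: 11-point dilutions.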
(qHTS replaces the single test concentration by a dilution series.)

Assay [2] in a line: qHTS of pediatric cancer cell lines to identify multiple opportunities for drug repurposing: Primary screen for DAOY cells (AID 1347090). Further: nearly all actives have a fitted effect of over 55% in size. Further: potency means the concentration at half of the fitted maximal effect. The settings on record: DAOY medulloblastoma viability, CellTiter-Glo luminescence, 48 h; series mostly up to 46 µM. A digest of the protocol:
(§1)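 Eight- or eleven-point concentration series, 48 h treatment at 37 degrees C in growth media; readout CellTiter-Glo luminescence. Potency and efficacy were taken from the concentration-response curves.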

Assay [3] in a line: qHTS of pediatric cancer cell lines to identify multiple opportunities for drug repurposing: Primary screen for SJ-GBM2 cells (AID 1347091). Further: potency means the concentration at half of the fitted maximal effect. The settings on record: SJ-GBM2 viability, CellTiter-Glo luminescence, 48 h; series mostly up to 46 µM. A digest of the protocol:
as §1

Assay [4] can be described thus: qHTS of pediatric cancer cell lines to identify multiple opportunities for drug repurposing: Primary screen for A673 cells (AID 1347092). Further: nearly all actives have a fitted effect of over 45% in size. Further: potency means the concentration at half of the fitted maximal effect. The conditions noted are these: A673 Ewing sarcoma viability, CellTiter-Glo ATP luminescence, 48 h; series mostly up to 46 µM. A digest of the protocol: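 A673 cells (500-1,000 cells/well in growth media) were pre-incubated 5 h at 37 degrees C, then exposed to compounds for 48 h. Viability was read as CellTiter-Glo luminescence; concentration-response curves came directly from the primary screen.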

Assay [5] is described as follows: qHTS of pediatric cancer cell lines to identify multiple opportunities for drug repurposing: Primary screen for BT-37 cells (AID 1347094). Further: potency means the concentration at half of the fitted maximal effect. The conditions noted are these: BT-37 viability, CellTiter-Glo luminescence, 48 h; series mostly up to 57.3 µM. A digest of the protocol: (§2)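 Luminescence from CellTiter-Glo served as readout of metabolically active cells after 48 h compound exposure. Titrations: MIPE 11-point, from 0.78 nM; NPC 8-point, from 0.59 nM (final). Concentration-response curves came straight from the primary screen.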

Assay [6] can be described thus: qHTS of pediatric cancer cell lines to identify multiple opportunities for drug repurposing: Primary screen for U-2 OS cells (AID 1347096). Further: nearly all actives have a fitted effect of over 50% in size. Further: potency means the concentration at half of the fitted maximal effect. The settings on record: U-2 OS viability, CellTiter-Glo luminescence, 48 h; series mostly up to 46 µM. A digest of the protocol: (§3)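 Cells (500-1,000/well) in growth media were settled 5 h at 37 degrees C, then given compounds for 48 h. Viability was read as CellTiter-Glo luminescence. Primary runs used MIPE at 11 points (0.78 nM-46 µM) and NPC at 8 points (0.59 nM-46 µM); follow-ups used 11 points.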

Assay [7] in a line: qHTS of pediatric cancer cell lines to identify multiple opportunities for drug repurposing: Primary screen for SK-N-SH cells (AID 1347098). Further: nearly all actives have a fitted effect of over 65% in size. Further: potency means the concentration at half of the fitted maximal effect. The conditions noted are these: SK-N-SH viability, CellTiter-Glo luminescence, 48 h; series mostly up to 57 µM. A digest of the protocol: (§4)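 Cells (500-1,000/well) rested 5 h, then received compounds for 48 h; metabolically active cells were measured by CellTiter-Glo luminescence. Final concentrations spanned up to 46 µM (MIPE, 11-point) or 0.59 nM-46 µM (NPC, 8-point) in primary screens, 11-point in follow-ups.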

The nature of assay [8]: qHTS of pediatric cancer cell lines to identify multiple opportunities for drug repurposing: Primary screen for NB1643 cells (AID 1347099). Further: potency means the concentration at half of the fitted maximal effect; nearly all actives have a fitted effect of over 50% in size. The conditions noted are these: NB1643 neuroblastoma viability, CellTiter-Glo luminescence, 48 h; series mostly up to 46 µM. A digest of the protocol: as §2
Assay [9] can be described thus: qHTS of pediatric cancer cell lines to identify multiple opportunities for drug repurposing: Primary screen for LAN-5 cells (AID 1347100). Further: potency means the concentration at half of the fitted maximal effect. The conditions noted are these: LAN-5 neuroblastoma viability, CellTiter-Glo luminescence, 48 h; series mostly up to 46 µM. A digest of the protocol:
as §3

Assay [10] can be described thus: qHTS of pediatric cancer cell lines to identify multiple opportunities for drug repurposing: Primary screen for BT-12 cells (AID 1347101). Further: nearly all actives have a fitted effect of over 25% in size. Further: potency means the concentration at half of the fitted maximal effect. The settings on record: BT-12 viability, CellTiter-Glo luminescence, 48 h; series mostly up to 57.3 µM. A digest of the protocol: as §4
Assay [11] can be described thus: qHTS of pediatric cancer cell lines to identify multiple opportunities for drug repurposing: Primary screen for Rh18 cells (AID 1347102). Further: nearly all actives have a fitted effect of over 65% in size. Further: potency means the concentration at half of the fitted maximal effect. The settings on record: Rh18 rhabdomyosarcoma viability, CellTiter-Glo luminescence, 48 h; series mostly up to 46 µM. A digest of the protocol: as §3
Assay [12] is described as follows: qHTS of pediatric cancer cell lines to identify multiple opportunities for drug repurposing: Primary screen for OHS-50 cells (AID 1347103). Further: nearly all actives have a fitted effect of over 40% in size. Further: potency means the concentration at half of the fitted maximal effect. The settings on record: OHS-50 osteosarcoma viability, CellTiter-Glo luminescence, 48 h; series mostly up to 57.3 µM. A digest of the protocol: as §4
The nature of assay [13]: qHTS of pediatric cancer cell lines to identify multiple opportunities for drug repurposing: Primary screen for RD cells (AID 1347104). Further: nearly all actives have a fitted effect of over 55% in size. Further: potency means the concentration at half of the fitted maximal effect. The settings on record: RD rhabdomyosarcoma viability, CellTiter-Glo luminescence, 48 h; series mostly up to 46 µM. A digest of the protocol: as §2
Assay [14] in a line: qHTS of pediatric cancer cell lines to identify multiple opportunities for drug repurposing: Primary screen for MG 63 (6-TG R) cells (AID 1347105). Further: nearly all actives have a fitted effect of over 50% in size. Further: potency means the concentration at half of the fitted maximal effect. The settings on record: MG 63 (6-TG R) viability, CellTiter-Glo, 48 h; series mostly up to 46 µM. A digest of the protocol:
as §2

Assay [15] can be described thus: qHTS of pediatric cancer cell lines to identify multiple opportunities for drug repurposing: Primary screen for control Hh wild type fibroblast cells (AID 1347106). Further: nearly all actives have a fitted effect of over 55% in size. Further: potency means the concentration at half of the fitted maximal effect. The conditions noted are these: Hh wild-type fibroblast viability, CellTiter-Glo luminescence, 48 h; series mostly up to 46 µM. A digest of the protocol:
as §3

Assay [16] can be described thus: qHTS of pediatric cancer cell lines to identify multiple opportunities for drug repurposing: Primary screen for SK-N-MC cells (AID 1347093). Further: potency means the concentration at half of the fitted maximal effect. The settings on record: SK-N-MC viability, CellTiter-Glo luminescence, 48 h; series mostly up to 46 µM. A digest of the protocol:
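Metabolically active cells were quantified by ATP-dependent luminescence (CellTiter-Glo, 15 min at room temperature) following 48 h treatment. Cells had been plated at 500-1,000 per well and settled for 5 h beforehand.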

A short description of assay [17]: qHTS of pediatric cancer cell lines to identify multiple opportunities for drug repurposing: Primary screen for Saos-2 cells (AID 1347097). Further: potency means the concentration at half of the fitted maximal effect; nearly all actives have a fitted effect of over 40% in size. The conditions noted are these: Saos-2 viability, CellTiter-Glo ATP luminescence, 48 h; series mostly up to 46 µM. A digest of the protocol: as §2
In assay [18] the target is Nucleoprotein (Lymphocytic choriomeningitis virus (strain Armstrong)) (UniProt P09992). Kind of assay: qHTS for Inhibitors of the Functional Ribonucleoprotein Complex (vRNP) of Lymphocytic Choriomeningitis Arenaviruses (LCMV): LCMV Primary Screen - GLuc reporter signal (AID 1347086; calls by dose curve; further: nearly all actives have a fitted effect of over 70% in size). The settings on record: LCMV minigenome vRNP cell assay, Gaussia luciferase reporter; series mostly up to 57.5 µM.
Chain of Nucleoprotein (Lymphocytic choriomeningitis virus (strain Armstrong)) (P09992 whole entry, looked up): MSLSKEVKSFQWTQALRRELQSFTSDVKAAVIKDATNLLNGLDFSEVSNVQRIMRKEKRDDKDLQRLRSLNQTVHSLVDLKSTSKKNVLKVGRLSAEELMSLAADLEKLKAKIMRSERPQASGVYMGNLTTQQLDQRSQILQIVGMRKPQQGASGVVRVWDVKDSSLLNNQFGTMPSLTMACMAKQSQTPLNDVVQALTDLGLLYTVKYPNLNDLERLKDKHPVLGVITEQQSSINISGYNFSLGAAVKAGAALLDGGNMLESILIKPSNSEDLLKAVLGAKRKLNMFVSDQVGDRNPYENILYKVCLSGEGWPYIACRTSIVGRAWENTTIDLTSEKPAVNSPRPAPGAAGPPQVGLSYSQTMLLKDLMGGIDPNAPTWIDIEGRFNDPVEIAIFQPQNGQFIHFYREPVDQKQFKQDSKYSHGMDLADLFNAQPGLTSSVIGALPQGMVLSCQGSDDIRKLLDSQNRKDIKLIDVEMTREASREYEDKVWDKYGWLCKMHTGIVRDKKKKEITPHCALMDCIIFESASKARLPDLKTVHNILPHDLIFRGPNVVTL

Assay [19] in a line: qHTS of pediatric cancer cell lines to identify multiple opportunities for drug repurposing: Primary screen for NB-EBc1 cells (AID 1347095). Further: potency means the concentration at half of the fitted maximal effect. The settings on record: NB-EBc1 neuroblastoma viability, CellTiter-Glo luminescence, 48 h; series mostly up to 46 µM. A digest of the protocol:
as §2

Regarding `C#CC1(O)CCC2C3CCC4=CC(=O)CCC4(C)C3CCC21C` (stereo not given), the Potency result in assay [1], in assay [2], in assay [3], in assay [4], in [5] and in assay [6] was “inactive” in each case. Moreover, the Potency result in assay [7], in assay [9], in assay [10], in [11], in assay [12] and in assay [13] was “inactive” throughout. Moreover, the Potency result in assay [14] and in assay [15] was “inactive” throughout. Moreover, in assay [8], the Potency is 23500 nM (active).

Take `CN1[C@H]2CC(O)C[C@H]1[C@H]1O[C@H]12` (stereo not given in full): the Potency result in [1], in [6] and in [15] was “inactive” throughout. In addition, the Potency was 9350 nM (active) in [3]; 18700 nM (active) in assay [4]; 9350 nM (active) in [16]; 13200 nM (active) in assay [17]; 20900 nM (active) in [8]; 19300 nM (active) in assay [10]. Besides, the results for the Potency in [12], in [13] and in [14] were 9680 nM (active), 33200 nM (active) and 14800 nM (active), respectively.

Take `CC[C@@]1(O)C(=O)OCc2c1cc1n(c2=O)Cc2cc3ccccc3nc2-1`: in [18], the Potency entry is “inactive”. The Potency was 26.2 nM (active) in assay [1]; 46.9 nM (active) in assay [2]; 10.5 nM (active) in assay [3]; 23.5 nM (active) in assay [4]; 7.4 nM (active) in assay [16]; 13.7 nM (active) in assay [5]. Besides, the Potency in assay [19] was 8.3 nM (active); in assay [6], 1180 nM (active); in assay [17], 46.9 nM (active); in assay [7], 121 nM (active); in assay [8], 46.9 nM (active); in assay [9] it was 9.3 nM (active). The Potency is 273 nM (active) in assay [10], 296 nM (active) in assay [11], 19.3 nM (active) in assay [12] and 59 nM (active) in assay [14].

Consider `COc1ccc(N(C(=O)Oc2c(C)cccc2C)c2ccnc(Nc3ccc(N4CCN(C)CC4)cc3)n2)c(OC)c1`, for which the Potency result in assay [18], in assay [1], in [6] and in assay [11] was “inactive” throughout. Also, the Potency is 8330 nM (active) in assay [3]; 935 nM (active) in assay [4]; 1320 nM (active) in assay [16]; 15300 nM (active) in assay [5]; 8330 nM (active) in [19]; 242 nM (active) in [7]. For the same molecule, the Potency in assay [9] was 1480 nM (active); in assay [12], 9680 nM (active).

Turning to `Cc1c(C(=O)c2cccc3ccccc23)c2cccc3c2n1[C@H](CN1CCOCC1)CO3`, the Potency result in assay [1] and in [6] was “inactive” throughout. In addition, the Potency in assay [2] is 23500 nM (active); in assay [3], 14800 nM (active); in assay [4], 23500 nM (active); in assay [16], 10500 nM (active); in [19] it was 20900 nM (active); in assay [8], 11800 nM (active). For the same molecule, the Potency is 27300 nM (active) in [10]; 20900 nM (active) in assay [11]; 13700 nM (active) in [12]; 29600 nM (active) in assay [13]; 23500 nM (active) in [14].

On to `S=C(SSC(=S)N1CCCCC1)N1CCCCC1`, for which the Potency in assay [1] was 938 nM (active); in [2], 26.6 nM (active); in assay [16], 37.6 nM (active); in assay [5], 309 nM (active); in assay [17] it was 37.6 nM (active); in assay [8] it was 94.4 nM (active). The Potency is 168 nM (active) in assay [9]; 38.9 nM (active) in assay [10]; 29.9 nM (active) in assay [11]; 29.9 nM (active) in assay [13]; 1060 nM (active) in assay [15].
